PubChem BioAssay (NCATS)
Results filed as inconclusive are left out. The source made the active and inactive calls. Calls follow the shape of the dose curve; as a rule, active = well fitted inhibition curve with a large enough effect; inconclusive = small, poorly fitted or top-dose-only effect; inactive = flat fitted curve, though single readings scatter.

Test system: P93_24
Experiment: qHTS profiling for inhibitors of Plasmodium falciparum proliferation (AID 504749); also: nearly all actives have a fitted effect of over 60% in size;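 as to activity, negative = inhibition: 0% = DMSO vehicle and full inhibition = artemisinin control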
Details: P. falciparum in erythrocytes, SYBR Green DNA, 72 h; series mostly up to 28.7 µM; activity, negative = inhibition: at the top concentration
Method in brief: (§1)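 P. falciparum-infected erythrocytes (0.3% parasitemia, 2.5% hematocrit final) were exposed to compounds for 72 h at 37 C in 5% CO2, then lysed with SYBR Green buffer overnight at room temperature; parasite DNA fluorescence was normalized to artemisinin and DMSO controls.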
Potency is read from the fitted curve at half-maximal effect.

**Q.** How did the Potency turn out when COc1cccc2c1C(=O)c1c(O)c3c(c(O)c1C2=O)C[C@@](O)(C(=O)CO)C[C@@H]3O[C@H]1C[C@H](N)[C@H](OC2CCCCO2)[C@H](C)O1 (stereo not given in full) was run?
**A.** 2.24 µM (active)

**Q.** With CCCCCCCCCCCC(CC1OC(=O)C1CCCCCC)OC(=O)C(CC(C)C)NC=O (stereo not given) as the molecule, how does the Potency read?
**A.** 0.891 µM (active)

**Q.** Which Potency does the source give for CCC(C(=O)O)C1CCC(C)C(C(C)C(O)C(C)C(=O)C(CC)C2OC3(C=CC(O)[C@@]4(CC[C@](C)(C5CC[C@@](O)(CC)C(C)O5)O4)O3)C(C)CC2C)O1 (stereo not given in full) here?
**A.** 0.891 µM (active)

**Q.** For Nc1nc2c(c(=O)[nH]1)N(C=O)[C@H](CNc1ccc(C(=O)N[C@@H](CCC(=O)O)C(=O)O)cc1)CN2, which “activity, negative = inhibition” value is on record?
**A.** 1.53% [at 12.8 µM] (inactive)

**Q.** With COc1ccc([C@@H]2CNC(=O)C2)cc1OC1CCCC1 as the molecule, how does the “activity, negative = inhibition” value read?
**A.** -2.91% [at 12.8 µM] (inactive)

**Q.** How did the “activity, negative = inhibition” value turn out when OCC(O)C(O)C(O)CO (stereo not given) was run?
**A.** -0.637% (inactive)

**Q.** COc1ccc2c(c1OC)C(=O)OC2[C@H]1c2c(cc3c(c2OC)OCO3)CCN1C (stereo not given in full) was tested. Which “activity, negative = inhibition” value did it give?
**A.** 2.05% (inactive)

Test system: P94_40
Experiment: as above
Details: P. falciparum in erythrocytes, SYBR Green DNA, 72 h; series mostly up to 28.7 µM; activity, negative = inhibition: at the top concentration
Method in brief: as §1

**Q.** COc1cccc2c1C(=O)c1c(O)c3c(c(O)c1C2=O)C[C@@](O)(C(=O)CO)C[C@@H]3O[C@H]1C[C@H](N)[C@H](OC2CCCCO2)[C@H](C)O1 (stereo not given in full) was tested. Which Potency did it give?
**A.** 2.51 µM (active)

**Q.** For CCCCCCCCCCCC(CC1OC(=O)C1CCCCCC)OC(=O)C(CC(C)C)NC=O (stereo not given), which Potency is on record?
**A.** 0.355 µM (active)

**Q.** CCC(C(=O)O)C1CCC(C)C(C(C)C(O)C(C)C(=O)C(CC)C2OC3(C=CC(O)[C@@]4(CC[C@](C)(C5CC[C@@](O)(CC)C(C)O5)O4)O3)C(C)CC2C)O1 (stereo not given in full) was tested. Which Potency did it give?
**A.** 0.501 µM (active)

**Q.** Nc1nc2c(c(=O)[nH]1)N(C=O)[C@H](CNc1ccc(C(=O)N[C@@H](CCC(=O)O)C(=O)O)cc1)CN2 was tested. Which “activity, negative = inhibition” value did it give?
**A.** -14.7% [at 12.8 µM] (inactive)

**Q.** How did the “activity, negative = inhibition” value turn out when COc1ccc([C@@H]2CNC(=O)C2)cc1OC1CCCC1 was run?
**A.** -0.733% [at 12.8 µM] (inactive)

**Q.** With OCC(O)C(O)C(O)CO (stereo not given) as the molecule, how does the “activity, negative = inhibition” value read?
**A.** -1.53% (inactive)

**Q.** COc1ccc2c(c1OC)C(=O)OC2[C@H]1c2c(cc3c(c2OC)OCO3)CCN1C (stereo not given in full) was tested. Which “activity, negative = inhibition” value did it give?
**A.** 1.89% (inactive)

Test system: PAD
Experiment: as above
Details: P. falciparum in erythrocytes, SYBR Green DNA, 72 h; series mostly up to 28.7 µM; activity, negative = inhibition: at the top concentration
Method in brief: as §1

**Q.** Which Potency does the source give for COc1cccc2c1C(=O)c1c(O)c3c(c(O)c1C2=O)C[C@@](O)(C(=O)CO)C[C@@H]3O[C@H]1C[C@H](N)[C@H](OC2CCCCO2)[C@H](C)O1 (stereo not given in full) here?
**A.** 2.24 µM (active)

**Q.** For CCC(C(=O)O)C1CCC(C)C(C(C)C(O)C(C)C(=O)C(CC)C2OC3(C=CC(O)[C@@]4(CC[C@](C)(C5CC[C@@](O)(CC)C(C)O5)O4)O3)C(C)CC2C)O1 (stereo not given in full), which Potency is on record?
**A.** 1.41 µM (active)

**Q.** With Nc1nc2c(c(=O)[nH]1)N(C=O)[C@H](CNc1ccc(C(=O)N[C@@H](CCC(=O)O)C(=O)O)cc1)CN2 as the molecule, how does the “activity, negative = inhibition” value read?
**A.** 1.11% [at 12.8 µM] (inactive)

**Q.** How did the “activity, negative = inhibition” value turn out when COc1ccc([C@@H]2CNC(=O)C2)cc1OC1CCCC1 was run?
**A.** 1.34% [at 12.8 µM] (inactive)

**Q.** OCC(O)C(O)C(O)CO (stereo not given) was tested. Which “activity, negative = inhibition” value did it give?
**A.** 5.33% (inactive)

**Q.** COc1ccc2c(c1OC)C(=O)OC2[C@H]1c2c(cc3c(c2OC)OCO3)CCN1C (stereo not given in full) was tested. Which “activity, negative = inhibition” value did it give?
**A.** 1.83% (inactive)

Test system: PC15
Experiment: as above
Details: P. falciparum in erythrocytes, SYBR Green DNA, 72 h; series mostly up to 28.7 µM; activity, negative = inhibition: at the top concentration
Method in brief: as §1

**Q.** For COc1cccc2c1C(=O)c1c(O)c3c(c(O)c1C2=O)C[C@@](O)(C(=O)CO)C[C@@H]3O[C@H]1C[C@H](N)[C@H](OC2CCCCO2)[C@H](C)O1 (stereo not given in full), which Potency is on record?
**A.** 10 µM (active)

**Q.** For CCCCCCCCCCCC(CC1OC(=O)C1CCCCCC)OC(=O)C(CC(C)C)NC=O (stereo not given), which Potency is on record?
**A.** 1.12 µM (active)

**Q.** For CCC(C(=O)O)C1CCC(C)C(C(C)C(O)C(C)C(=O)C(CC)C2OC3(C=CC(O)[C@@]4(CC[C@](C)(C5CC[C@@](O)(CC)C(C)O5)O4)O3)C(C)CC2C)O1 (stereo not given in full), which Potency is on record?
**A.** 2 µM (active)

**Q.** With Nc1nc2c(c(=O)[nH]1)N(C=O)[C@H](CNc1ccc(C(=O)N[C@@H](CCC(=O)O)C(=O)O)cc1)CN2 as the molecule, how does the “activity, negative = inhibition” value read?
**A.** 3.73% [at 12.8 µM] (inactive)

**Q.** COc1ccc([C@@H]2CNC(=O)C2)cc1OC1CCCC1 was tested. Which “activity, negative = inhibition” value did it give?
**A.** 5.17% [at 12.8 µM] (inactive)

**Q.** For OCC(O)C(O)C(O)CO (stereo not given), which “activity, negative = inhibition” value is on record?
**A.** 15.8% (inactive)

**Q.** For COc1ccc2c(c1OC)C(=O)OC2[C@H]1c2c(cc3c(c2OC)OCO3)CCN1C (stereo not given in full), which “activity, negative = inhibition” value is on record?
**A.** 1.54% (inactive)

Test system: PC26
Experiment: as above
Details: P. falciparum in erythrocytes, SYBR Green DNA, 72 h; series mostly up to 28.7 µM; activity, negative = inhibition: at the top concentration
Method in brief: as §1

**Q.** Which Potency does the source give for COc1cccc2c1C(=O)c1c(O)c3c(c(O)c1C2=O)C[C@@](O)(C(=O)CO)C[C@@H]3O[C@H]1C[C@H](N)[C@H](OC2CCCCO2)[C@H](C)O1 (stereo not given in full) here?
**A.** 7.57 µM (active)

**Q.** How did the Potency turn out when CCC(C(=O)O)C1CCC(C)C(C(C)C(O)C(C)C(=O)C(CC)C2OC3(C=CC(O)[C@@]4(CC[C@](C)(C5CC[C@@](O)(CC)C(C)O5)O4)O3)C(C)CC2C)O1 (stereo not given in full) was run?
**A.** 0.478 µM (active)

**Q.** With Nc1nc2c(c(=O)[nH]1)N(C=O)[C@H](CNc1ccc(C(=O)N[C@@H](CCC(=O)O)C(=O)O)cc1)CN2 as the molecule, how does the “activity, negative = inhibition” value read?
**A.** -5.45% [at 12.8 µM] (inactive)

**Q.** Which “activity, negative = inhibition” value does the source give for COc1ccc([C@@H]2CNC(=O)C2)cc1OC1CCCC1 here?
**A.** -0.599% [at 12.8 µM] (inactive)

**Q.** How did the “activity, negative = inhibition” value turn out when OCC(O)C(O)C(O)CO (stereo not given) was run?
**A.** 3.41% (inactive)

**Q.** With COc1ccc2c(c1OC)C(=O)OC2[C@H]1c2c(cc3c(c2OC)OCO3)CCN1C (stereo not given in full) as the molecule, how does the “activity, negative = inhibition” value read?
**A.** -7.7% (inactive)

Test system: PC49
Experiment: as above
Details: P. falciparum in erythrocytes, SYBR Green DNA, 72 h; series mostly up to 28.7 µM; activity, negative = inhibition: at the top concentration
Method in brief: as §1

**Q.** Which Potency does the source give for COc1cccc2c1C(=O)c1c(O)c3c(c(O)c1C2=O)C[C@@](O)(C(=O)CO)C[C@@H]3O[C@H]1C[C@H](N)[C@H](OC2CCCCO2)[C@H](C)O1 (stereo not given in full) here?
**A.** 4.47 µM (active)

**Q.** Which Potency does the source give for CCCCCCCCCCCC(CC1OC(=O)C1CCCCCC)OC(=O)C(CC(C)C)NC=O (stereo not given) here?
**A.** 0.891 µM (active)

**Q.** How did the Potency turn out when CCC(C(=O)O)C1CCC(C)C(C(C)C(O)C(C)C(=O)C(CC)C2OC3(C=CC(O)[C@@]4(CC[C@](C)(C5CC[C@@](O)(CC)C(C)O5)O4)O3)C(C)CC2C)O1 (stereo not given in full) was run?
**A.** 2.51 µM (active)

**Q.** Which “activity, negative = inhibition” value does the source give for Nc1nc2c(c(=O)[nH]1)N(C=O)[C@H](CNc1ccc(C(=O)N[C@@H](CCC(=O)O)C(=O)O)cc1)CN2 here?
**A.** 13.4% [at 12.8 µM] (inactive)

**Q.** COc1ccc([C@@H]2CNC(=O)C2)cc1OC1CCCC1 was tested. Which “activity, negative = inhibition” value did it give?
**A.** 10.8% [at 12.8 µM] (inactive)

**Q.** How did the “activity, negative = inhibition” value turn out when OCC(O)C(O)C(O)CO (stereo not given) was run?
**A.** 4.69% (inactive)

**Q.** COc1ccc2c(c1OC)C(=O)OC2[C@H]1c2c(cc3c(c2OC)OCO3)CCN1C (stereo not given in full) was tested. Which “activity, negative = inhibition” value did it give?
**A.** -2.02% (inactive)
